This is an account of results in PubChem BioAssay (NCATS).

Records with an inconclusive call do not appear. A number with no mark means an inactive call. Calls come from the whole dose curve; as a rule, active = well fitted curve in the direction sought with a large enough effect; inconclusive = small, poorly fitted or top-dose-only effect, or another doubt; inactive = no such curve, though single readings can be large; an effect the other way counts as inactive or inconclusive.

The test system of the first test is Zika virus NS2B-NS3 protease (linked construct). Kind of test: Primary screen NINDS Rhodamine qHTS for Zika virus inhibitors (AID 1347160). Note: % is set by controls: 0 for no effect and ±100 for the full control effect; nearly all actives have a fitted effect of over 55% in size. Particulars: purified NS2B-NS3 protease, Rhodamine110 substrate fluorescence; series mostly up to 57.1 µM; activity change, negative = inhibition: at the top concentration. A digest of the protocol: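 Enzyme (25 nM, linked NS2B-NS3) was preincubated 15 min with compound in 10 mM Tris-HCl pH 8.0, 0.01% Tween 20. Rhodamine110 substrate (1.5 microM) was then added and fluorescence read at start and after 15 min.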
In general terms: Quantitative high-throughput screening tests each substance at several concentrations.
In the case of `NCCc1c[nH]c2ccc(O)cc12`, the “activity change, negative = inhibition” value is 13.5% [at 112 µM].
Same read-out and setting: with `CC(C)(C)NC[C@H](O)c1ccc(O)cc1Cl` the figure was -0.573%.
As to `O=C(Oc1ccc([N+](=O)[O-])cc1)N1CCC(C(O)(c2ccc3c(c2)OCO3)c2ccc3c(c2)OCO3)CC1`, the “activity change, negative = inhibition” value is 19%.
On the same count and under the same terms, with `O=c1[nH]c2ccc(Cl)cc2c(N[C@@H]2CN3CCC2CC3)c1-c1nc2ccccc2[nH]1` the figure was 8.75%.
Regarding `O=C(NCC1CCOCC1)c1cnc(Nc2ccc(Cl)cc2Cl)nc1C(F)(F)F`, the “activity change, negative = inhibition” value was 18.9%.
Turning to `CC(C)[C@]12O[C@H]1[C@@H]1O[C@]13[C@]1(O[C@H]1C[C@H]1C4=C(CC[C@@]13C)C(=O)OC4)[C@@H]2O`, the “activity change, negative = inhibition” value is 13.1%.
The same measure, in the same setting: with `COc1ccc(N(C(=O)Oc2c(C)cccc2C)c2ccnc(Nc3ccc(N4CCN(C)CC4)cc3)n2)c(OC)c1` the figure was -24.3%; with `COC1=C[C@@H]2[C@@H]3Cc4ccc(OC)c(O)c4[C@]2(CCN3C)CC1=O`, 16.1%; with `NCCc1c[nH]c2ccccc12`, 25.6% [at 112 µM].
The same measure, in the same setting: with `CCN1CCN(C(=O)Cc2ccc(Nc3ncc(F)c(Nc4ccc(C(=O)Nc5ccccc5Cl)cc4)n3)cc2)CC1` the figure was -1.02%.

The next test deals with Lysine-specific demethylase 5B (Homo sapiens) (UniProt Q9UGL1). Description: Optimization screen for KDM5B Histone Demethylases FDH coupled qHTS against the LOPAC library (AID 1347166). Note: 0% is about no effect. The conditions noted are these: KDM5B demethylation, FDH-coupled NADH fluorescence (FDH is formaldehyde dehydrogenase); series mostly up to 57.5 µM; activity, negative = inhibition: at the top concentration. A digest of the protocol: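 KDM5BDeltaAP (200nM final) in 50mM HEPES pH 7.5, 0.01% Tween-20 was preincubated with compound for 10 min at room temperature. A substrate mix of 12.5uM H3K4Me3, 25uM a-ketoglutarate, ascorbate, Fe2+, NAD+ and formaldehyde dehydrogenase was then added. NADH fluorescence (340/450 nm) was read initially and after 30 min.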
Lysine-specific demethylase 5B (Homo sapiens), sequence (Q9UGL1 whole entry, looked up): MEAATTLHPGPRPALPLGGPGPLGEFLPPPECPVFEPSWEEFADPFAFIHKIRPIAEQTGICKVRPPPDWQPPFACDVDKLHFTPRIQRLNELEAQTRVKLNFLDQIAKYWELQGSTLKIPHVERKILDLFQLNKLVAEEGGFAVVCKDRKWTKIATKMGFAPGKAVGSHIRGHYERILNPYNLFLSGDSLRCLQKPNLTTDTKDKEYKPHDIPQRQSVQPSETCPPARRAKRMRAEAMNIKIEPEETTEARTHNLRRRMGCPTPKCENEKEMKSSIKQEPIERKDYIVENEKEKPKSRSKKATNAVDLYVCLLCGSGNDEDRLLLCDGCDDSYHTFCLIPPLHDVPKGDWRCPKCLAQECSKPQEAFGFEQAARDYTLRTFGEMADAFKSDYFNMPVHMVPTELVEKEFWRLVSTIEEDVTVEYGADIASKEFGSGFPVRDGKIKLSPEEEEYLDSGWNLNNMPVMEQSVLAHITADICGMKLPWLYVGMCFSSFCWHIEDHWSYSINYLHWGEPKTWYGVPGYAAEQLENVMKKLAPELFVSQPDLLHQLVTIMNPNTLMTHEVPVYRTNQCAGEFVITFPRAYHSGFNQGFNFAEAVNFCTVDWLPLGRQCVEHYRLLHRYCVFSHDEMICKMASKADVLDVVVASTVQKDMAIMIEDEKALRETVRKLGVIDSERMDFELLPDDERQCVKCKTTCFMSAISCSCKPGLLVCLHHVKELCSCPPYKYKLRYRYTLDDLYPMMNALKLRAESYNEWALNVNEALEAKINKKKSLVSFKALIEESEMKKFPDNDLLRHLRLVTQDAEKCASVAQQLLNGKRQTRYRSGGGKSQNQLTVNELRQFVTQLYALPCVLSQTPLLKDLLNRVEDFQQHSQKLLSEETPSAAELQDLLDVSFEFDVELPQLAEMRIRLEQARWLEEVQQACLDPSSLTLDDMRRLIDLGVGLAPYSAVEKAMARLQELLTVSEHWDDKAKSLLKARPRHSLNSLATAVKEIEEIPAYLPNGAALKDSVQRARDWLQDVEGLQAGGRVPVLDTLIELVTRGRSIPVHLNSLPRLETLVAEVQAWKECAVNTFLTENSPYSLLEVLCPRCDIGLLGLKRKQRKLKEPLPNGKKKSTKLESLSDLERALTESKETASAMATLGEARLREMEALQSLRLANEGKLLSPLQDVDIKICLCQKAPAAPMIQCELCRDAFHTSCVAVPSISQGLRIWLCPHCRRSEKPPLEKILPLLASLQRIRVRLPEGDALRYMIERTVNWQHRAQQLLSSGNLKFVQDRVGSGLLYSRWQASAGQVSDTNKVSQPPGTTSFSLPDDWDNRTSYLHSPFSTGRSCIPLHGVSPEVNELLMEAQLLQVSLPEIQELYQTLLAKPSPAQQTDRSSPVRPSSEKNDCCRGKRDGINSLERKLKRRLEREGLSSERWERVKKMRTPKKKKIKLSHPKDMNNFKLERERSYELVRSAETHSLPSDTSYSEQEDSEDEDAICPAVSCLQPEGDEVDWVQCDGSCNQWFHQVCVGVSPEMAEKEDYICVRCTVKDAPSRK
For `NCCc1c[nH]c2ccc(O)cc12`, the “activity, negative = inhibition” value was -13.6%.
Still for that read-out and setting: with `C[C@]12N[C@H](Cc3ccccc31)c1ccccc12` the figure was -4.12%.
The same measure, in the same setting: with `CC[C@@]1(O)C(=O)OCc2c1cc1n(c2=O)Cc2cc3ccccc3nc2-1` the figure was 565%; with `O=C1CCCN1CC#CCN1CCCC1`, -15.6%.
The same measure, in the same setting: with `O=C(O)CC[N+](=O)[O-]` the figure was -7.22%.
`CC(Cc1ccc(O)cc1)NCC(O)c1cc(O)cc(O)c1` (configuration not stated): the “activity, negative = inhibition” value was -8.76%.
In the case of `CNCCc1c[nH]c2ccc(O)cc12`, the “activity, negative = inhibition” value was -26%.
On the same count and under the same terms, with `CC1=NN=C(c2ccc(N)cc2)c2cc3c(cc2C1)OCO3` the figure was -23.8%; with `O=C(O)[C@@H]1CCN1`, -3.84%.
`Clc1cnc(Oc2ccc(Oc3ncc(Cl)cc3Cl)cc2)c(Cl)c1`: the “activity, negative = inhibition” value is -7.93%.
Still for that read-out and setting: with `NCCc1c[nH]c2ccccc12` the figure was -14%; with `CC(C)NC(C)Cc1ccc(I)cc1` (configuration not stated), -4.81%.
`Cn1cnc(CCN)c1`: the “activity, negative = inhibition” value was -6.57%.
The same measure, in the same setting: with `CCCCc1ccc(C(=O)O)nc1` the figure was -11.1%; with `CC(=O)[C@H]1CCC2C3CC[C@H]4C[C@H](O)CC[C@]4(C)C3CC[C@@]21C` (some centres not stated), -2.53%.
Regarding `NC(CCP(=O)(O)O)C(=O)O` (configuration not stated), the “activity, negative = inhibition” value is -6.67%.
Still for that read-out and setting: with `CCCN1CCC[C@H](c2cccc(O)c2)C1` the figure was -2.97%.
